We go through 8 compounds from ChEMBL document CHEMBL3988442, “University of Dundee, Small-Polar-MMV Screening Library” (2021).

For some of these results: Measured potencies and affinities stand elsewhere.

Holding throughout (set-up): scale not given: direction of the effect not stated beside the values
Assay [1] addresses Protein translocase subunit SecA (Escherichia coli (strain K12)) (UniProt P10408). The experiment in a line: Assay to Identify E. coli SecA ATPase Inhibitors. Conditions: 30 µM. It is filed as functional.
The target in assay [2] is T1, Ubiquitin-activating enzyme e1, putative (Leishmania donovani (strain BPK282A1)) (UniProt E9BSI1).
T1 sequence (whole entry): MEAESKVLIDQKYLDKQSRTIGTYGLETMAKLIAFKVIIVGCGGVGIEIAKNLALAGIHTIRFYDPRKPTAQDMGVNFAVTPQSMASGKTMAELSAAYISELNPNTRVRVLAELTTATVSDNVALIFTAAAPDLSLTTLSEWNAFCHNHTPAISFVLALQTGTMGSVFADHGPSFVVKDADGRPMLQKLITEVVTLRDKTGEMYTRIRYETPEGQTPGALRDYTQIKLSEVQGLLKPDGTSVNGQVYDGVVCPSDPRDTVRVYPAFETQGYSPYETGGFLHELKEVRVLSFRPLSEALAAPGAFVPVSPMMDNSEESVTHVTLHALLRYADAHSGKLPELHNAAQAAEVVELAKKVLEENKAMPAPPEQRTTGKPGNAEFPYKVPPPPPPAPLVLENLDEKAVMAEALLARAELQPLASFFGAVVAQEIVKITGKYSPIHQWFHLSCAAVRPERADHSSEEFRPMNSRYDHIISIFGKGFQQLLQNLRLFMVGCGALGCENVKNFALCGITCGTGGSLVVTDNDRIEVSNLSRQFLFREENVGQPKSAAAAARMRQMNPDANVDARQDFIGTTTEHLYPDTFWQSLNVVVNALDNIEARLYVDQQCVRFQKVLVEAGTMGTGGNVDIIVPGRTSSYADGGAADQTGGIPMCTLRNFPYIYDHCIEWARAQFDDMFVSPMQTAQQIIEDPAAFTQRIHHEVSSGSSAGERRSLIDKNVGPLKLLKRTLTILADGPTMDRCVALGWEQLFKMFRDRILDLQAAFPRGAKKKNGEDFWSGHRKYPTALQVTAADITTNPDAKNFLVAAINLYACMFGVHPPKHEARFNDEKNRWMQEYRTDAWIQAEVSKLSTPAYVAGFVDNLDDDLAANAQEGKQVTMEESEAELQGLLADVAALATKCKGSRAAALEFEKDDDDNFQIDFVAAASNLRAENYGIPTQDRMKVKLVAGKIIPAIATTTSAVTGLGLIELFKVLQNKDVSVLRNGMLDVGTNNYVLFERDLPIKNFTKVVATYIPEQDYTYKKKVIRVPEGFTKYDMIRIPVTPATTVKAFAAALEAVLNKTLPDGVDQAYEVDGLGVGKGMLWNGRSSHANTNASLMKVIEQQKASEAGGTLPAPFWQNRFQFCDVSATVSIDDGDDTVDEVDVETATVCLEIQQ
Nature of the assay: Leishmania donovani Ubiquitin Activating Enzyme (LdE1). The note with it: 30 µM. It is filed as functional.

For assay [3], the target named is AMP-activated protein kinase, AMPK (Homo sapiens) (UniProt P54646+O43741+P54619+Q9UGJ0+Q9Y478+Q13131+Q9UGI9). Nature of the assay: AMP-dependent Kinase enzyme assay. An in vitro enzyme assay that detects ADP turnover that is directly proportional to AMPK activity. This uses naive AMPK that is activated during the assay with MK-8722. The format is functional. The note with it: 30 µM.

Assay [4] concerns the target Sialic acid-binding Ig-like lectin 9 (Homo sapiens) (UniProt Q9Y336). Nature of the assay: Hs-Siglec9 ALPHAscreen SOP 20170721. The note with it: 10 µM. A general note: Bead proximity is the source of the signal in Alpha formats.
The test system of assay [5] is Trypanosoma cruzi. Nature of the assay: Trypanosoma cruzi phosphomannomutase and mannose-1-phosphate guanylyltransferase assay. The format is functional. Conditions: 10 µM.
For assay [6], the target named is T2, Arginase-2, mitochondrial (Homo sapiens) (UniProt P78540).
T2 sequence (whole entry): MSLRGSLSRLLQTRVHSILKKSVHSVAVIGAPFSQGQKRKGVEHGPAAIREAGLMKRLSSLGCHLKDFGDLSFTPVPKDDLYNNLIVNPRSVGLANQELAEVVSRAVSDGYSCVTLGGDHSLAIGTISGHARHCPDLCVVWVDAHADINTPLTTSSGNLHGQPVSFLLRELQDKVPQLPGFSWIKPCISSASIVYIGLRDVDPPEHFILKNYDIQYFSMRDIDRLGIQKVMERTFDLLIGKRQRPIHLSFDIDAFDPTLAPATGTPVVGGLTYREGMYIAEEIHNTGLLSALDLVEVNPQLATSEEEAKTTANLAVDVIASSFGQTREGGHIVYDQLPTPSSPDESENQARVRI
Nature of the assay: in vitro enzyme assay to detect the production of urea directly proportional to the activity of Arginase II. Further: in the data most compounds retested in dose-response had high values. It is filed as functional. The note with it: 33.3 µM.

Assay [7] deals with T3, Proteasome subunit beta (Trypanosoma cruzi) (UniProt O96673).
T3 sequence (whole entry): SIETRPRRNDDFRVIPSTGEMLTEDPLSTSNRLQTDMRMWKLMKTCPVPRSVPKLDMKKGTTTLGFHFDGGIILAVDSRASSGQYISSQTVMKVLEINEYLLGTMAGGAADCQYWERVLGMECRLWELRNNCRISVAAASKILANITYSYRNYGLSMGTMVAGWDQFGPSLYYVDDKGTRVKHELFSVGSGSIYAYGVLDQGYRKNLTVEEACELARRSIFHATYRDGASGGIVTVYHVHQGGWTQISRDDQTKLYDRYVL
Nature of the assay: Trypanosoma cruzi proteasome chymotrypsin-like activity (TcProtChymo) assay. Further: in the data most compounds retested in dose-response had high values. It is filed as functional. Conditions: 9.37 µM.

For assay [8], the species on record is Homo sapiens. The experiment in a line: To identify inhibition of the IFN signalling (Jak-Stat) pathway via expression of an eGFP reporter gene under the control of an IFN-stimulated response element (ISRE) containing MxA promoter. The note with it: 30 µM. The format is functional. In general terms: A reporter such as luciferase makes a cellular process visible.

Assay [9] addresses T4, Tyrosyl-tRNA synthetase, putative (Trypanosoma cruzi (strain CL Brener)) (UniProt Q4DSP6).
T4 sequence (whole entry): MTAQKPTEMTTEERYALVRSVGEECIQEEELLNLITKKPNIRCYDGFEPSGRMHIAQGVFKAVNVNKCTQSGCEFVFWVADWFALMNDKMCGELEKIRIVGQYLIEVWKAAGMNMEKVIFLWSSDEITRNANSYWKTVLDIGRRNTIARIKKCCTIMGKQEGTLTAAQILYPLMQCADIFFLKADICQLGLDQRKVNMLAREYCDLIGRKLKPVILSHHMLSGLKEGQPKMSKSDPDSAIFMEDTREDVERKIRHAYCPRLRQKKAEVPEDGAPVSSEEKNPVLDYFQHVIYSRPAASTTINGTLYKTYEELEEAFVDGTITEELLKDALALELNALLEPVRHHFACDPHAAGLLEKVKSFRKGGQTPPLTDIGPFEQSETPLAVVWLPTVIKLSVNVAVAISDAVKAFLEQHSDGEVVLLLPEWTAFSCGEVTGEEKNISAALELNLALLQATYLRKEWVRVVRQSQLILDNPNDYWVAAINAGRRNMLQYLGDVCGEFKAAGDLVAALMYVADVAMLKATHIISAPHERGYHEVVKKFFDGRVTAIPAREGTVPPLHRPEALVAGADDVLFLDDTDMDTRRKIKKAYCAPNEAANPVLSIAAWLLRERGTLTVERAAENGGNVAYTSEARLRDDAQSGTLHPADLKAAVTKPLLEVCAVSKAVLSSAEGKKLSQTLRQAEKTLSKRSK
Nature of the assay: Trypanosoma cruzi tyrosyl tRNA synthetase (TcYRS) _High Tyrosine SOP. Further: in the data most compounds retested in dose-response had high values. It is filed as functional. The note with it: 30 µM.

Assay [10] has as its target T4, Tyrosyl-tRNA synthetase, putative (Trypanosoma cruzi (strain CL Brener)). The experiment in a line: Trypanosoma cruzi tyrosyl tRNA synthetase (TcYRS) SOP. It is filed as functional. The note with it: 30 µM.
Assay [11] concerns the target Chromo domain-containing protein 1 (Saccharomyces cerevisiae (strain ATCC 204508 / S288c) (Baker's yeast)) (UniProt P32657). The experiment in a line: ScCHD-1 Enzyme Inhibition Assay. Further: in the data most compounds retested in dose-response had high values. It is filed as functional. The note with it: 30 µM.

Chain of Sialic acid-binding Ig-like lectin 9 (Homo sapiens) (Q9Y336 whole entry): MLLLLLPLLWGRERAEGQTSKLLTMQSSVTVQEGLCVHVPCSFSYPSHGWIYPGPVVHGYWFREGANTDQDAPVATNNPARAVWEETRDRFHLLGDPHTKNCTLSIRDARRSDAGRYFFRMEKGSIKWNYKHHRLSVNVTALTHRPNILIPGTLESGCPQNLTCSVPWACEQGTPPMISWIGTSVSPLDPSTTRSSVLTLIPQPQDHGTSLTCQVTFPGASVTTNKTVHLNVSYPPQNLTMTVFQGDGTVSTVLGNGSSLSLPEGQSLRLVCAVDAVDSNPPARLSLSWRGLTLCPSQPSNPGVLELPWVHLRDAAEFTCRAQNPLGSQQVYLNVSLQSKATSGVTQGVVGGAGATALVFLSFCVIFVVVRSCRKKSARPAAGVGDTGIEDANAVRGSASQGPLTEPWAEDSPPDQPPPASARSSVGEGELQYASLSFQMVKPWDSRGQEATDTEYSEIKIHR
Chain of Chromo domain-containing protein 1 (Saccharomyces cerevisiae (strain ATCC 204508 / S288c) (Baker's yeast)) (P32657 whole entry, the tested form may be a part): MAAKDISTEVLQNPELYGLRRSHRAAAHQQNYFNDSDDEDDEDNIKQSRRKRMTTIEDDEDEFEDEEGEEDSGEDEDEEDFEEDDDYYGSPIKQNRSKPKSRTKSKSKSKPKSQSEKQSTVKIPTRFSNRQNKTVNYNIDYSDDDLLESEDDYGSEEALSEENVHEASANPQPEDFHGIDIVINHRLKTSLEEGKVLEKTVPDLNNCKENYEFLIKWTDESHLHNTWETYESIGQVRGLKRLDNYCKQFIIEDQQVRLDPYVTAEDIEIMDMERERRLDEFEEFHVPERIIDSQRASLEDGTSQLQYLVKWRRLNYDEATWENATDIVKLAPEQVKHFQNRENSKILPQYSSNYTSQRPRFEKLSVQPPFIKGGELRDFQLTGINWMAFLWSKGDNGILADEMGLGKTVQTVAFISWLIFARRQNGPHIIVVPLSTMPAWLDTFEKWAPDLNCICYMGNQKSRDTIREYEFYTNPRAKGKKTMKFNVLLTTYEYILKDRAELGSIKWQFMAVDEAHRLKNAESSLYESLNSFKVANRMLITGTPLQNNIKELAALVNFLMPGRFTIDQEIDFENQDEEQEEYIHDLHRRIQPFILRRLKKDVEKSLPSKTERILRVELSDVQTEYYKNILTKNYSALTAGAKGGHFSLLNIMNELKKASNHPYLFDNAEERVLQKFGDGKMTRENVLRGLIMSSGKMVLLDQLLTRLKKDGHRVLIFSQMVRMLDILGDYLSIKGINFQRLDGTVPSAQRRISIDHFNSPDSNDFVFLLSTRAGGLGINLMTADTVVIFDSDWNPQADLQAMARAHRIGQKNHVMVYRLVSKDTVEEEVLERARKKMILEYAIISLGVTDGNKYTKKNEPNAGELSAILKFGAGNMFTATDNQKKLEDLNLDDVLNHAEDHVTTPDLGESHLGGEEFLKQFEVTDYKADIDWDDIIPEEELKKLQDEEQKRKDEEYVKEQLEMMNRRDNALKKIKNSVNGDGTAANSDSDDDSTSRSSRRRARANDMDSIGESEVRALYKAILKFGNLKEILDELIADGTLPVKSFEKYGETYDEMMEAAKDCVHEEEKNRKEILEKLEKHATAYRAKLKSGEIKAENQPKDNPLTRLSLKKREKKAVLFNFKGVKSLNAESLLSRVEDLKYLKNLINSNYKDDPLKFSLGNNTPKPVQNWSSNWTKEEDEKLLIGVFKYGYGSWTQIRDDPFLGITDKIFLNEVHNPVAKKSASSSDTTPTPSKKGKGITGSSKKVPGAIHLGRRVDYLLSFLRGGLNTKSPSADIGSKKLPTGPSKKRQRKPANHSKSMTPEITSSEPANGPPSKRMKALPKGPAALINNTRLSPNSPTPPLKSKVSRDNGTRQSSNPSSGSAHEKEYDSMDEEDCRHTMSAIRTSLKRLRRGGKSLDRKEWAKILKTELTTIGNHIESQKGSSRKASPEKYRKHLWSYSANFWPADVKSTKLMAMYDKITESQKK
Chain of Protein translocase subunit SecA (Escherichia coli (strain K12)) (P10408 whole entry): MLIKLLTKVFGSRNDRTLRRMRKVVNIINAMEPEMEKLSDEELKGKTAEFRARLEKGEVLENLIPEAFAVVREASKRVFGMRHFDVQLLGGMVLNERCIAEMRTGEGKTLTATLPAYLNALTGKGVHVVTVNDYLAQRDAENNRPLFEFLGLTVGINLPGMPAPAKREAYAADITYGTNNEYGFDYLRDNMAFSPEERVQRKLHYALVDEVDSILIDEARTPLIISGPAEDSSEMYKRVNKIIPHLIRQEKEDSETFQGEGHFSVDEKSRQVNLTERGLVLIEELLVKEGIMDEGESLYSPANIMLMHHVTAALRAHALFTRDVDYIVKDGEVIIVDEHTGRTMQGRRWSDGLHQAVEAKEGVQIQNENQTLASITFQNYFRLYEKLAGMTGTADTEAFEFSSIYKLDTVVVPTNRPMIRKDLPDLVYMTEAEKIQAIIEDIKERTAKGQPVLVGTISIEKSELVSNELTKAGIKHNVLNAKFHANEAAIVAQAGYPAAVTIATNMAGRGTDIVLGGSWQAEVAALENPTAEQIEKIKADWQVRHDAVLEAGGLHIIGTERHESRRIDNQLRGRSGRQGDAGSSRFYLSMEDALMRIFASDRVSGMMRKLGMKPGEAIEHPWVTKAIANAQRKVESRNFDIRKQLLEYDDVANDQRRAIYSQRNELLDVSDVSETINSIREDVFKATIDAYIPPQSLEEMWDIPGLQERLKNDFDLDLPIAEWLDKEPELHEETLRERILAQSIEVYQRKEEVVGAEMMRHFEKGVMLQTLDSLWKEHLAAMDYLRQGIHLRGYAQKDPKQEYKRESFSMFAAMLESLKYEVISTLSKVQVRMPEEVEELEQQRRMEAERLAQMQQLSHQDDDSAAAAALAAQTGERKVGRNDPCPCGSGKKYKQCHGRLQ

In the case of `Cc1ncsc1C(=O)NCc1cccs1`, the Percent Effect is 0.275% in assay [1]; 16.2% in [2]; -1.61% in [3]; 5.83% in [4]; 0.464% in assay [5]; 0.185% in assay [6]. Besides, the Percent Effect is 14% in assay [7]; 21.8% in assay [8]; 6.93% in assay [9]; 23.2% in assay [10]; -4.46% in assay [11].

On to `CCn1cc(CN2CCc3nc(N4CCOCC4)nc(O)c3CC2)cn1`, for which the Percent Effect in assay [1] was -7.19%; in assay [2], 12.2%; in assay [3], -3.19%; in assay [4] it was 18.1%; in assay [5], 0.988%; in [6], -6.26%. Further, the Percent Effect in assay [7] is 7.64%; in assay [8], 4.24%; in [9], 3.23%; in assay [10] it was 9.09%; in [11] it was -27.2%.

With `Cc1noc(C)c1CN1CCN(CC2CC2)c2ncccc2C1`, the Percent Effect was -0.988% in assay [1]; 5.33% in assay [2]; -0.194% in assay [3]; -3.6% in assay [4]; -5.71% in [5]; 3.5% in [6]. In addition, the Percent Effect in assay [7] was 4.49%; in assay [8], 23%; in assay [9], 4.25%; in assay [10], 8.97%; in [11], -3.22%.

With `c1ccc2oc(CCCN3CCOC(Cn4cccn4)C3)nc2c1` (stereo not drawn), the Percent Effect in [1] was -3.85%; in assay [2] it was 5.2%; in [3] it was 0.772%; in assay [4], 0.668%; in assay [5], 6.56%; in [6], -3.16%. Also, the Percent Effect in assay [7] turned out to be 0.889%; in assay [8] it was 7.24%; in assay [9], 0%; in assay [10], 7.06%; in [11], 5.28%.

Regarding `Cc1cccc(CN2CCc3c(nc(N4CCC(C)CC4)[nH]c3=O)C2)n1`, the Percent Effect in [1] was -4.27%; in [2], 4.05%; in assay [3], 14.3%; in assay [4] it was 2.26%; in assay [5] it was 4.15%; in [6] it was -0.696%. Also, the Percent Effect in assay [7] is 5.3%; in assay [8] it was -12.8%; in [9] it was 8.6%; in assay [10] it was 14.3%; in assay [11], -8.43%.

Consider `CN(C)c1ncc(-c2cc(C(=O)O)n(CC3CC3)c2)cn1`, for which the Percent Effect is -1.6% in assay [1]; -2.7% in [2]; 5.47% in [3]; -3.4% in assay [4]; 1.95% in assay [5]; -0.833% in assay [6]. For the same compound, the Percent Effect in assay [7] is 7.69%; in assay [8], 7.22%; in assay [9], 5.94%; in assay [10] it was -3.66%; in [11], -8.88%.

Consider `COc1cccc2c1OCC(C(=O)N(C)CCCc1cnn(C)c1)C2` (stereo not drawn), for which the Percent Effect in [1] is -3.02%; in assay [2] it was 0%; in assay [3] it was -14.1%; in [4], -2.21%; in assay [5], -6.27%; in assay [6], 3.64%. The Percent Effect in assay [7] was 4.79%; in assay [8], 12.6%; in assay [9], 0%; in [10], 7.5%; in [11], -4.59%.

Consider `CCCS(=O)(=O)NC(C)C(=O)NCc1ccc(N2CCCC2)nc1` (stereo not drawn), for which the Percent Effect was -3.52% in assay [1]; 16.2% in assay [2]; -27.4% in assay [3]; -2.65% in [4]; -0.66% in assay [5]; -4.01% in assay [6]. For the same compound, the Percent Effect was 12.8% in assay [7]; 5.44% in assay [8]; 13.3% in assay [9]; 13.6% in assay [10]; -7.91% in assay [11].
